# Measurements taken from PubChem BioAssay (NCATS).
# Inconclusive results are not listed. Where a call stands in place of a potency, no number is given. Unmarked numbers belong to inactive results. Active and inactive are the calls of the source. Calls come from the whole dose curve; as a rule, active = well fitted curve in the direction sought with a large enough effect; inconclusive = small, poorly fitted or top-dose-only effect, or another doubt; inactive = no such curve, though single readings can be large; an effect the other way counts as inactive or inconclusive.
# Key:
# [1] = BET inhibitor-based combinations targeting novel dependencies in MECOM-rearranged (r) AML: HNT-34 cell line (AID 2202234); note: nearly all actives have a fitted effect of over 35% in size; note: potency is the fitted concentration of half-maximal effect
# Procedure, shortened: (§1)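 Seeding density was 500 cells/well, and drug exposure lasted 48 hr under standard culture conditions. Read-out used CellTiter-Glo reagent with a 15 min room-temperature incubation before luminescence measurement; AUC and Z-AUC summarize the normalized responses.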
# [2] = BET inhibitor-based combinations targeting novel dependencies in MECOM-rearranged (r) AML: AML-191 cell line (AID 2202236; note: nearly all actives have a fitted effect of over 35% in size; note: potency is the fitted concentration of half-maximal effect)
# Procedure, shortened: (§2)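 Readout: CellTiter-Glo luminescence. Exposure: 48 h, 11 concentrations, 500 cells/well. Metric: AUC and within-line Z-AUC after DMSO/empty-well normalization.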
# [3] = BET inhibitor-based combinations targeting novel dependencies in MECOM-rearranged (r) AML: SET-2 cell line (AID 2202231); conditions: SET-2 AML cells viability, CellTiter-Glo luminescence, 48 h; viability: stronger effect = lower value, series mostly up to about 46 µM; note: nearly all actives have a fitted effect of over 35% in size
# Procedure, shortened: as §2
# [4] = BET inhibitor-based combinations targeting novel dependencies in MECOM-rearranged (r) AML: AML-194 cell line (AID 2202237; note: nearly all actives have a fitted effect of over 40% in size; note: potency is the fitted concentration of half-maximal effect)
# Procedure, shortened: as §2
# [5] = BET inhibitor-based combinations targeting novel dependencies in MECOM-rearranged (r) AML: OCI-AML3 cell line (AID 2202232); conditions: Potency: OCI-AML3 viability; note: nearly all actives have a fitted effect of over 35% in size; note: potency is the fitted concentration of half-maximal effect
# Procedure, shortened: as §2
# [6] = BET inhibitor-based combinations targeting novel dependencies in MECOM-rearranged (r) AML: MV-4-11 cell line (AID 2202233); note: nearly all actives have a fitted effect of over 45% in size; note: potency is the fitted concentration of half-maximal effect
# Procedure, shortened: as §1
# [7] = BET inhibitor-based combinations targeting novel dependencies in MECOM-rearranged (r) AML: UCSD-AML1 cell line (AID 2202235); note: nearly all actives have a fitted effect of over 40% in size; note: potency is the fitted concentration of half-maximal effect
# Procedure, shortened: as §1
smiles,measurement,setting,value
C[C@@H](C1CC[C@@]2(O)C3=CC(=O)[C@@H]4C[C@@H](O)[C@@H](O)C[C@]4(C)[C@H]3CC[C@]12C)[C@H](O)CCC(C)(C)O (some centres not stated),Potency,[1],inactive
same,Potency,[2],inactive
COC(=O)[C@@]12OC[C@]34[C@H]([C@@H](O)[C@@H]1O)[C@@]1(C)CC(=O)C(O)=C(C)[C@@H]1C[C@H]3OC(=O)[C@H](OC(=O)/C=C(\C)C(C)C)[C@@H]24,Potency,[2],0.0066 µM (active)
CC(=O)O[C@@]12CO[C@@H]1C[C@H](O)[C@@]1(C)C(=O)[C@H](O)C3=C(C)[C@@H](O)C[C@@](O)([C@@H](OC(=O)c4ccccc4)[C@H]21)C3(C)C,viability,[3],103%
same,Potency,[4],23.5 µM (active)
C[C@]12COC(=O)C[C@@H]1CC[C@@H]1[C@@H]2CC[C@@]2(C)[C@H]1CC[C@]2(C)O,Potency,[5],inactive
same,Potency,[2],inactive
same,Potency,[4],inactive
Cn1cc(C2=C(c3cn(C4CCN(Cc5ccccn5)CC4)c4ccccc34)C(=O)NC2=O)c2ccccc21,Potency,[5],inactive
same,Potency,[6],4.68 µM (active)
same,Potency,[7],inactive
CN(C)[C@@H]1C(=O)C(C(N)=O)=C(O)[C@@]2(O)C(=O)C3=C(O)c4c(O)cccc4[C@@](C)(O)[C@H]3C[C@@H]12,Potency,[5],inactive
same,Potency,[2],inactive
same,Potency,[4],inactive
O=C(O)C1=CCCN(CCOC(c2ccc(C(F)(F)F)cc2)c2ccc(C(F)(F)F)cc2)C1,Potency,[2],inactive
C/C(O)=C(\C#N)C(=O)Nc1cc(Br)ccc1Br,Potency,[5],inactive
same,Potency,[6],inactive
same,Potency,[7],inactive
same,Potency,[2],inactive
same,Potency,[4],inactive
Cn1c(/C=C/CO)c(CO)c2c1C(=O)C=C(N1CC1)C2=O,Potency,[1],inactive
Cn1c(COP(=O)(NCCBr)NCCBr)cnc1[N+](=O)[O-],viability,[3],123%
same,Potency,[1],inactive
same,Potency,[7],inactive
same,Potency,[2],inactive
C#CC1(O)CCC2C3CCC4=CC(=O)CCC4(C)C3CCC21C (configuration not stated),viability,[3],107%
same,Potency,[1],inactive
same,Potency,[2],inactive
Cc1[nH]ncc1-c1cc2nc([C@@H]3CC4CCN3CC4)[nH]c(=O)c2s1,Potency,[5],9.34 µM (active)
same,Potency,[6],3.32 µM (active)
same,Potency,[1],9.34 µM (active)
same,Potency,[7],9.34 µM (active)
C[C@]12CC[C@H]3[C@@H](CC[C@@]45O[C@@H]4C(O)=C(C#N)C[C@]35C)[C@@H]1CC[C@@H]2O,Potency,[1],inactive
same,Potency,[7],inactive
same,Potency,[2],inactive
N#CC(O[C@@H]1O[C@H](CO[C@@H]2O[C@H](CO)[C@@H](O)[C@H](O)[C@H]2O)[C@@H](O)[C@H](O)[C@H]1O)c1ccccc1 (some centres not stated),viability,[3],93.9%
same,Potency,[6],inactive
same,Potency,[1],inactive
same,Potency,[4],inactive
C/C(=C\c1csc(C)n1)[C@@H]1C[C@@H]2O[C@]2(C)CCC[C@H](C)[C@H](O)[C@@H](C)C(=O)C(C)(C)[C@@H](O)CC(=O)O1,Potency,[5],0.0059 µM (active)
same,Potency,[6],0.0093 µM (active)
same,Potency,[4],0.0118 µM (active)
